Source: PubChem BioAssay AID1626 (SRMLSC, 2009)
“And” between values parts separate entries of the source, which are not always exact repeats. Equal entries are not always repeated. About 2,000 (0.91%) of roughly 220,000 compounds were called active. About 2% were inconclusive and are not listed. A selection follows. Entries with a potency or affinity are not part of this list. A number with no mark means an inactive call. Cut-off read from the data, not from the text of the source: inconclusive = inhibition above about 80% without an active follow-up result; inactive = below that; test concentration not stated here.

Test: M. tuberculosis H37Rv growth inhibitors, H37Rv strain (AID 1626);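 note: bacteria incubated seven days before Alamar blue readout; 0% = bacteria only wells and 100% = bacteria with antibiotic wells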
Conditions: stronger effect = higher value, concentration not given here
`Cc1ccc(C(=O)CSC2=NC(N)=C(C#N)C3(CCCCC3)C2C(N)=O)cc1` (centres undefined) gave an inhibition of -12.2%.
Molecule `FC(F)(F)c1nnc2ccc(N3CCCC3)nn12` has an inhibition of -2.32%.
For `Fc1c(F)c(C(F)(F)F)c(F)c(F)c1N1CCN(c2ccc3nnc(C(F)(F)F)n3n2)CC1`, the inhibition was 8.98%.
`COc1ccc(NC(=O)COc2ncnc3ccccc23)cc1S(=O)(=O)N1CCOCC1` showed an inhibition of -8.54%.
`CCCc1[nH]n(-c2nc3ccccc3s2)c(=O)c1C=NCCCOC` gave an inhibition of -3.55%.
`Cc1ccc(C)c(C(=O)Nc2cc(C)nn2-c2nc(C)cc(C)n2)c1` showed an inhibition of 22%.
In the case of `Cc1cc(Nc2ccccc2)n(-c2ccc(Br)cc2)n1`, the inhibition is reported as -7.48%.
Molecule `COc1ccc(Nc2cc(C)nc(N3CCOCC3)n2)cc1` has an inhibition of 10.4%.
In the case of `Cc1cc(Nc2ccccc2)n(-c2ccccc2)n1`, the inhibition is reported as 1.16%.
In the case of `CC(=O)Nc1cc(C)nn1-c1nc(C)cc(C)n1`, the inhibition is reported as 3.43%.
In the case of `CNc1cc(C)nc(-n2nc(C)cc2C)n1`, the inhibition is reported as 13%.
For `O=C(c1ccc(Cl)nc1)N1CCN(S(=O)(=O)c2ccc(Cl)cc2)CC1`, the inhibition was 5.1%.
Molecule `Cc1ccc(/C=C(/C#N)C(=O)NC(C)c2ccccc2)o1` (centres undefined) has an inhibition of 5.5%.
`CCCC(c1nnnn1C(C)(C)CC)N1CCN(C2CCCC2)CC1` (centres undefined) showed an inhibition of 3.73%.
`CC(=O)Nc1ccccc1C(=O)C(=O)Nc1ccc(C(=O)N2CCOCC2)cc1` gave an inhibition of -0.85%.
Work on `Cc1ccc(C2C(C(=O)c3sc(C)nc3C)=C(O)C(=O)N2CCN(C)C)o1` (centres undefined) yielded an inhibition of -6.12%.
Work on `COc1ccc(S(=O)(=O)Nc2ccc(N3CCOCC3)cc2)cc1[N+](=O)[O-]` yielded an inhibition of -1.81%.
In the case of `COC(CNc1cc(=O)oc2ccccc12)OC`, the inhibition is reported as 3.54%.
Work on `O=C(COC(=O)CC1CC2CCC1C2)Nc1c(F)cccc1F` (centres undefined) yielded an inhibition of -6.22%.
`CCOC(=O)c1ccc(NC(=O)C(=O)NCCc2ccc(OC)cc2)cc1` showed an inhibition of 2.35%.
`CCCCOC(=O)c1ccc(NC(=O)c2c(OC)cccc2OC)cc1` showed an inhibition of -7.36%.
`CCCCNc1ccc(C(=O)OCCN(C)C)cc1` showed an inhibition of 5.64%.
In the case of `CCCCOC(=O)c1ccc(NC(=O)C(=O)NCc2ccco2)cc1`, the inhibition is reported as 5.24%.
With `CCN(CC)CCNC(=O)c1ccc(NC(C)=O)cc1` the inhibition was -2.03% and 6.46%.
In the case of `CCCCOC(=O)c1ccc(NC(C)=O)cc1`, the inhibition is reported as 58.3%.
For `CCN(CC)CCNC(=O)C(=O)Nc1ccc(C(=O)OC)cc1`, the inhibition was 0.58%.
For `CCOC(=O)c1ccc(NC(=S)NCc2cccnc2)cc1`, the inhibition was -9.64%.
For `CCOc1cc(CNc2ccc(N(C)C)cc2)cc(Br)c1OCC(=O)NC(C)(C)C`, the inhibition was 13.9%.
`O=C(Cn1nnc2ccccc21)OCc1ccccc1` gave an inhibition of 3.11%.
`CC(C(=O)Nc1ccc(C(=O)O)cc1)N1C(=O)c2ccccc2C1=O` (centres undefined) gave an inhibition of 2.02%.
`CC1C(=O)NN=C1C(=O)N/N=C/c1ccco1` (centres undefined) showed an inhibition of 4.15%.
`N/C(CN1CCCC1=O)=N\OC(=O)c1ccccc1Cl` showed an inhibition of -4.21%.
Work on `CC(C)(C)C(=O)Nc1ccc(N=Nc2ccccc2)cc1` yielded an inhibition of 1.74%.
Molecule `COc1ccc(C2=NOC(C)(c3nnc(-c4ccncc4)o3)C2)cc1` (centres undefined) has an inhibition of 3.27%.
`O=C(c1csc2c1CCCC2)N1CCCCC1` gave an inhibition of -7.91%.
In the case of `Cc1ccc2c(c1)NC(=O)C(CC(=O)NCCCN1CCc3ccccc3C1)O2` (centres undefined), the inhibition is reported as -7.1%.
Work on `COCCOC(=O)c1c(C)oc2ccc(OCc3ccccc3)cc12` yielded an inhibition of 0.54%.
For `Cc1cc(=O)oc2cc(OC(=O)c3ccccc3)ccc12`, the inhibition was 70%.
With `COCCOC(=O)c1c(C)oc2ccc(OC(=O)c3c(OC)cccc3OC)cc12` the inhibition was 9.56%.
Work on `COCCOC(=O)c1c(C)oc2ccc(OC(=O)N(C)C)cc12` yielded an inhibition of -0.97%.
`CC(=O)Oc1ccc2c(C)cc(=O)oc2c1` gave an inhibition of 74.8%.
For `COCCOC(=O)c1c(C)oc2ccc(OS(C)(=O)=O)cc12`, the inhibition was 10.4%.
With `COc1ccccc1N(CC(=O)NCc1ccccc1)C(=O)CCC(=O)Nc1cc(C)ccn1` the inhibition was -0.58%.
Work on `Clc1cccc(-c2nnc(-c3ccccc3)o2)c1` yielded an inhibition of 10.9%.
`N#CCC(=O)Nc1ccc(C(=O)NCc2ccccn2)cc1` gave an inhibition of -2.46%.
In the case of `CCC(=O)c1cc(F)c(N2CCN(S(=O)(=O)c3ccc(C)cc3)CC2)cc1C`, the inhibition is reported as 4.53%.
`O=C(CN1C(=O)CCSc2ccccc21)N1CCC2(CC1)OCCO2` showed an inhibition of -1.04%.
For `CCc1nnc(NC(=O)CSc2nnc(COc3ccccc3)n2Cc2ccccc2)s1`, the inhibition was -6.06%.
For `O=C(NCc1ccccc1)c1c[nH]c2cc3c(cc2c1=O)OCCO3`, the inhibition was -8.63%.
With `CC(c1ccccc1C(O)c1ccccc1)N(C)C` (centres undefined) the inhibition was -3.64%.
`CC(c1ccccc1C(O)(c1ccccc1)c1ccccc1)N(C)C` (centres undefined) gave an inhibition of 12.7%.
With `COc1ccc(CNC(=O)CCn2c(=O)[nH]c3ccccc3c2=O)cc1` the inhibition was -0.21%.
`CCn1c(C2CCN(S(=O)(=O)c3ccc(OC)cc3)CC2)n[nH]c1=S` showed an inhibition of 2.92%.
With `Cc1[nH]nc2c1C(c1ccco1)C(C#N)=C(N)O2` (centres undefined) the inhibition was 5.49%.
In the case of `Cc1[nH]nc2c1C(c1ccc(-c3ccccc3C#N)o1)C(C#N)=C(N)O2` (centres undefined), the inhibition is reported as -1.71%.
With `Cc1[nH]nc2c1C(c1ccc(Cl)cc1)C(C#N)=C(N)O2` (centres undefined) the inhibition was -11.2%.
`Cc1ccc(C2C(C#N)=C(N)Oc3n[nH]c(C)c32)cc1` (centres undefined) gave an inhibition of -5.8%.
Molecule `O=C1CCC(c2ccccc2)=NN1` has an inhibition of -7.26%.
Molecule `CC(C)=C1C2CCC1C1C(=O)N(c3ccc(C)c(C)c3)C(=O)C21` (centres undefined) has an inhibition of 2.47%.
Work on `Cn1cc(Br)c(C(=O)NC(=S)Nc2ccc(S(N)(=O)=O)cc2)n1` yielded an inhibition of -5.09%.
`Cc1cc(C(=O)Nc2cccnc2Cl)on1` gave an inhibition of -0.41%.
Molecule `Cc1occc1-c1nnc(SCC(=O)Nc2nccs2)n1CCc1ccccc1` has an inhibition of 1.51%.
In the case of `Cc1csc(NC(=O)c2ccc(C(=O)Nc3nc(C)cs3)cc2)n1`, the inhibition is reported as -5.15%.
In the case of `Cc1csc(NC(=O)c2ccc(C)c([N+](=O)[O-])c2)n1`, the inhibition is reported as 3.94%.
For `COc1ccc(CC(=O)Nc2nc(-c3cccc([N+](=O)[O-])c3)cs2)cc1`, the inhibition was 1.75%.
Work on `CC(=O)Nc1nc(-c2cccs2)cs1` yielded an inhibition of -6.43%.
Work on `CC(=O)Nc1nc(-c2ccc([N+](=O)[O-])cc2)cs1` yielded an inhibition of -3.92%.
`COCC(=O)Nc1nc(-c2ccc([N+](=O)[O-])cc2)cs1` showed an inhibition of 0.01%.
For `Cc1cc(NS(=O)(=O)c2ccc(NC(=O)NC(C)(C(F)(F)F)C(F)(F)F)cc2)no1`, the inhibition was 3.8%.
Work on `CCN1CCN(C(=O)CCNC(=O)Cn2ccc3ccccc3c2=O)CC1` yielded an inhibition of -4.7%.
For `O=C(O)c1ccc(Cn2cnc3scc(-c4ccccc4)c3c2=O)cc1`, the inhibition was 1.45%.
Molecule `CCc1cccc2c(C(=O)CSc3nnc(-c4ccoc4C)n3C)c[nH]c12` has an inhibition of -9.96%.
In the case of `Cc1ccc2nc3c(cc2c1)CC1(C(=O)N(C)C(=O)N(C)C1=O)C1COCCN31` (centres undefined), the inhibition is reported as 15.8%.
With `Cc1ccc(-n2c(=S)[nH]c3[nH]ncc3c2=O)cc1` the inhibition was 1.01%.
`O=C1Nc2cc(C(=O)N3CCc4ccccc4C3)ccc2S/C1=C\c1ccccc1` showed an inhibition of 27.6%.
For `COc1ccc(/C=C2\Sc3ccc(C(=O)N4CCc5ccccc5C4)cc3N(C)C2=O)cc1`, the inhibition was 23.7%.
With `CCCCSc1nc2ccc(Nc3nc(N4CCOCC4)nc(N4CCOCC4)n3)cc2s1` the inhibition was 7.41%.
In the case of `COCc1cc(=O)n2[nH]c(SCc3ccccc3)nc2n1`, the inhibition is reported as -0.4%.
`CC(C)COc1ncnc2c1sc1nc3c(cc12)COC(C)(C)C3` showed an inhibition of -12.6%.
Work on `Cc1nn2c(NCc3ccccn3)cc(C(C)(C)C)nc2c1-c1ccccc1` yielded an inhibition of 68.6%.
In the case of `Cc1cc(NCCN2CCOCC2)n2nc(C)c(-c3ccccc3)c2n1`, the inhibition is reported as 2.31%.
`Cc1cc(Nc2ccccc2)n2nc(C)c(-c3ccccc3)c2n1` showed an inhibition of 3.74%.
`CC(=O)Nc1ccc(Nc2cc(C)nc3c(-c4ccc(Cl)cc4)c(C)nn23)cc1` gave an inhibition of 21.5%.
Work on `Cc1nn2c(N3CCCC3)cc(C(C)C)nc2c1-c1ccccc1` yielded an inhibition of -3.85%.
`CCCc1cc(N2CCCC2)n2nc(C)c(-c3ccccc3)c2n1` showed an inhibition of -0.95%.
For `Cc1nn2c(NCc3ccccn3)cc(C(C)C)nc2c1-c1ccccc1`, the inhibition was 99.8%.
Molecule `Cc1cc(NCCCN2CCOCC2)n2nc(C)c(-c3ccccc3)c2n1` has an inhibition of 1.95%.
Work on `NC(=S)Nc1cccc(F)c1` yielded an inhibition of -6.55%.
Molecule `Cc1ccc(CNC(=O)Nc2cccc(C)c2)cc1` has an inhibition of -0.4%.
For `CCC(Sc1ccccn1)C(=O)Nc1nnc(C)s1` (centres undefined), the inhibition was 22%.
`O=C(Nc1ccc2c(c1)OCO2)c1nn(-c2ccccc2)c(=O)c2ccccc12` gave an inhibition of -10.6%.
`Cc1nc2ncccn2c1-c1csc(Nc2ccc(O)cc2)n1` showed an inhibition of 1.06%.
Work on `Cc1ccc(Nc2nc(-c3c(C)nc4ncccn34)cs2)cc1` yielded an inhibition of 6.26%.
With `O=C(Nc1cccc(Cl)c1)OCc1cn(-c2ccccc2)nn1` the inhibition was -9.19%.
Molecule `Cc1ccc(CN2CCN(/N=C/c3cc(Br)ccc3O)CC2)cc1` has an inhibition of 2.82%.
Work on `COc1ccc(CCNC(=O)CN(CCc2ccccc2)S(C)(=O)=O)cc1OC` yielded an inhibition of 5.24%.
Work on `CCCN(CCC)C(=O)CSc1nc2c(sc(=S)n2-c2ccc(OCC)cc2)c(=O)[nH]1` yielded an inhibition of 6.22%.
`O=C(Nc1ccccc1C(=O)NCc1ccccc1)c1ccccc1` gave an inhibition of -4.15%.
With `O=C(O)CCC(=O)Nc1ccccc1C(=O)NCc1ccccc1` the inhibition was -4.2%.
